Screens (PubChem BioAssay)
AMA1-RON2 inh – AMA1-RON2 (P. falciparum) interaction inhibition; hit rate 0.2% among 360,000; AlphaScreen AMA1-biotinylated RON2 peptide binding; Potency, µM (titrated, usually from 58.2 µM), without a hit: at the top dose activity change, negative = inhibition, actives largely listed as inhibitors;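 note: 0% = vehicle wells and -100% = peptide control; nearly all actives have a fitted effect of over 45% in size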
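AMA1 (3D7) with his tag at 25 nM final met compounds first, then biotinylated RON2 peptide at 25 nM; detection used donor plus acceptor beads, 10 µg/mL apiece, read by AlphaScreen after 30 min at room temperature.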
Pf growth 48h – inhibits P. falciparum growth in the first generation, 48 h; P. falciparum luciferase growth in erythrocytes, 48 h; hit rate 5.9% among 310,000; Potency, µM (doses to about 28.7 µM), for the others: at the top dose activity change, negative = inhibition, actives largely listed as inhibitors; note: % is set by controls: 0 for no effect and ±100 for the full control effect
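Parasite viability was followed by luminescence of a genomically integrated firefly luciferase. Cultures held 0.1% parasitemia at 2% hematocrit (final), incubated under 5% CO2 at 37 C.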
SARS PLP yeast – SARS-CoV PLP inhibition in yeast; S. cerevisiae expressing SARS-CoV PLpro, growth rescue; Potency, µM (titrated, usually from 32.9 µM), for the others: at the top dose activity, positive = growth rescue, actives largely listed as activators; hit rate 0.19% among 330,000; calls by dose curve; note: 0% is about no effect; nearly all actives have a fitted effect of over 55% in size
NS1 function inh – inhibitors of influenza NS1 protein function; Potency, µM (series often up to 46.1 µM), without a hit: at the highest dose activity, positive = more growth; hit rate 0.4% among 270,000; calls by dose curve; note: actives are rising curves; nearly all actives have a fitted effect of over 50% in size
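Compounds were scored for reversing the slow growth caused by influenza A NS1 in S. cerevisiae, measured by optical density at 600 nm. Assay medium contained 2% galactose at pH 6.0; NS1-free yeast of the same strain were the positive control.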
Pf growth 96h – P. falciparum growth inhibition at 96 hour, primary screen for plastid delayed-death inhibitors; P. falciparum luciferase reporter growth, 96 h; Potency, µM (titrated, usually from 28.7 µM), inactives show at the highest dose activity change, negative = inhibition, hits mostly inhibitors; hit rate 6.9% among 320,000; AID 504834; note: % is set by controls: 0 for no effect and ±100 for the full control effect
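Readout is luminescence from an integrated firefly luciferase in P. falciparum. Red cells, 2% hematocrit and 0.05% parasitemia final, were cultured with compound through two parasite generations (96 hours) at 37 C, 5% CO2.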
HCV inhibitor – HCV inhibition | hit rate 3.4% among 340,000 | Potency, µM (highest dose often 41.8 µM), for inactives: at the top dose activity change, negative = inhibition, hits mostly inhibitors | AID 651820 | Huh7.5.1 HCVcc-Cre infection, luciferase reporter, 44 h; note: % is set by controls: 0 for no effect and ±100 for the full control effect
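A cell-based infection assay in which seeded cells (1,000 per well) receive test compound after 4 h, are inoculated with HCVcc-Cre at approximately 0.5 moi, and are incubated 44 h before luminescence detection.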
* = called active by the depositor; [ ] = remark or other dose. Shown are actives, neighbours in structure and some others; about 12% of the full set was active somewhere. Unless noted, calls come from the whole dose curve; as a rule, active = well fitted curve in the direction sought with a large enough effect; inconclusive = small, poorly fitted or top-dose-only effect, or another doubt; inactive = no such curve, though single readings can be large; an effect the other way counts as inactive or inconclusive. Potency is the fitted concentration of half-maximal effect.

`Cc1cc(N2CCC(C(=O)N3CCN(c4cccc(C)c4C)CC3)CC2)n2ncnc2n1` gave AMA1-RON2 inh -1%, Pf growth 48h 2.3µM*, SARS PLP yeast 3%, NS1 function inh -14% and HCV inhibitor inconclusive.
`Cc1ccc(S(=O)(=O)N2CCC(C(=O)NC3CCCCCC3)CC2)cc1` gave AMA1-RON2 inh -1%, Pf growth 48h -18%, SARS PLP yeast -4%, NS1 function inh -4%, Pf growth 96h -38% and HCV inhibitor -7%.
CC1CC(C)(C)CC2(C1)NC(=O)N(CC(=O)N1CCN(Cc3ccc(C#N)cc3)CC1)C2=O (stereo unspecified) was read as AMA1-RON2 inh 5%, Pf growth 48h -28%, SARS PLP yeast 4%, Pf growth 96h 2% and HCV inhibitor 1.4µM*.
`Cc1ccc(NC(NC(=O)OCCn2c([N+](=O)[O-])cnc2C)C(Cl)(Cl)Cl)cc1` (stereo unspecified) gave Pf growth 48h 5.2µM*, SARS PLP yeast -5%, NS1 function inh 7%, Pf growth 96h inconclusive and HCV inhibitor 14%.
Screening CCOC(=O)c1c(NC(=O)c2nn(CC)cc2Br)c(C#N)nn1-c1ccccc1 returned AMA1-RON2 inh 14%, Pf growth 48h 13µM*, SARS PLP yeast 5%, NS1 function inh -31%, Pf growth 96h -25% and HCV inhibitor 11µM*.
`COC(=O)c1cnn2c(C(F)(F)F)cc(-c3ccc(F)cc3)nc12` gave AMA1-RON2 inh 10%, Pf growth 48h 0%, SARS PLP yeast 4%, NS1 function inh -10%, Pf growth 96h inconclusive and HCV inhibitor -23%.
COc1ccnc(Oc2ccccc2)c1C(N)=O was read as AMA1-RON2 inh -18%, Pf growth 48h 7%, SARS PLP yeast -2%, NS1 function inh -1%, Pf growth 96h -8% and HCV inhibitor 15%.
O=C1NC[C@H](CCCCN2C[C@H](Cc3ccc(O)cc3)N(CC3CCCCC3)C(=O)C2=O)N(CCc2ccc(O)cc2)C1=O was read as AMA1-RON2 inh 1%.
Screening S=C(Nc1cccc(Cl)c1Cl)N1CCC2(CC1)OCCO2 returned AMA1-RON2 inh -1%, Pf growth 48h 14%, SARS PLP yeast 0%, Pf growth 96h 45%[1.15 µM] and HCV inhibitor 8%.
Screening O=C(Nc1nncs1)c1cccc(S(=O)(=O)N2CCc3ccccc32)c1 returned AMA1-RON2 inh 13%, Pf growth 48h 10%, SARS PLP yeast 0%, NS1 function inh -2%, Pf growth 96h 18% and HCV inhibitor 1%.
`CN(C)CCCN(C(=O)c1ccc(S(=O)(=O)N2CCCCCC2)cc1)c1nc2c(F)cc(F)cc2s1` gave AMA1-RON2 inh -3%, Pf growth 48h inconclusive, SARS PLP yeast -2%, Pf growth 96h -2% and HCV inhibitor -20%.
For Nc1cc(=O)[nH]c(SCC(=O)N2CCC(Cc3ccccc3)CC2)n1 the results were AMA1-RON2 inh 25%, Pf growth 48h inconclusive, SARS PLP yeast 0%, Pf growth 96h -28% and HCV inhibitor 14µM*.
`CCCCCCN(C(=O)CCCCCN1C(=O)NC(c2ccc(-c3ccccc3)cc2)C(C(=O)OCc2ccccc2)=C1C)C(C(=O)NCCCC)c1ccc(O)cc1` (stereo unspecified) gave Pf growth 48h inconclusive, SARS PLP yeast 10%, NS1 function inh 17%, Pf growth 96h 2.1µM* and HCV inhibitor -2%[8.37 µM].
For CCc1nc(SCC(=O)Nc2cccc(C(F)(F)F)c2)c2c(=O)n(C)c(=O)n(C)c2n1 the results were AMA1-RON2 inh -8%, Pf growth 48h 9.3µM*, SARS PLP yeast 0%, NS1 function inh -2%, Pf growth 96h inconclusive and HCV inhibitor inconclusive.
Screening O=C(NCCCN1CCOCC1)c1ccc2c(c1)N(Cc1ccccc1)C(=O)c1ccccc1S2=O (stereo unspecified) returned AMA1-RON2 inh 10%, Pf growth 48h inconclusive, SARS PLP yeast 4%, NS1 function inh 12%, Pf growth 96h 7% and HCV inhibitor -18%.
Cc1cc(C)c2nc(Cl)c(Cl)nc2c1 was read as AMA1-RON2 inh 19%, Pf growth 48h 5%, SARS PLP yeast 1%, NS1 function inh 2%, Pf growth 96h 16% and HCV inhibitor -5%.
CCC(C)NC(=O)CCNS(=O)(=O)c1ccc(Br)cc1 (stereo unspecified) was read as AMA1-RON2 inh 1%, Pf growth 48h -9%, SARS PLP yeast -4%, NS1 function inh 1%, Pf growth 96h 7.4µM* and HCV inhibitor -27%.
For O=C(/C=C/[C@H]1O[C@@H](n2cnc3c(NC(=O)c4ccccc4)ncnc32)[C@H](O)[C@@H]1O)NCc1cccs1 the results were AMA1-RON2 inh -2%.
Screening COc1ccc(NC(=O)c2ccc(NC(=O)C3CC3)cc2)cc1 returned AMA1-RON2 inh 14%, Pf growth 48h -15%, SARS PLP yeast -2%, NS1 function inh -5%, Pf growth 96h -2% and HCV inhibitor inconclusive.
Cc1cc(Br)c(OCc2ccc(C(=O)N/N=C3\CC4CC=CC34)cc2)c(Br)c1 (stereo unspecified) was read as AMA1-RON2 inh 85%, Pf growth 48h 10µM*, SARS PLP yeast 0%, NS1 function inh inconclusive, Pf growth 96h inconclusive and HCV inhibitor inconclusive.
Screening Cc1c(Cl)cccc1NC(=S)N1CCN(S(=O)(=O)c2cccs2)CC1 returned AMA1-RON2 inh 1%, Pf growth 48h 1.9µM*, SARS PLP yeast -1%, Pf growth 96h inconclusive and HCV inhibitor -10%.
`COc1ccc(OC)c(N)c1` gave AMA1-RON2 inh inconclusive, Pf growth 48h 9.3µM*, SARS PLP yeast 8%, NS1 function inh 11%, Pf growth 96h 17µM* and HCV inhibitor -12%.
Screening COc1ccc(Cl)cc1NC(=O)CSc1nc2ccsc2c(=O)n1CC1CCC(C(=O)O)CC1 (stereo unspecified) returned AMA1-RON2 inh 0%, Pf growth 48h inconclusive, SARS PLP yeast 16%, NS1 function inh inconclusive, Pf growth 96h -1% and HCV inhibitor 21%.
O=C1/C(=C/c2cccc([N+](=O)[O-])c2)CCc2ccccc21 was read as AMA1-RON2 inh inconclusive, Pf growth 48h 34%, SARS PLP yeast -95%, NS1 function inh -20%, Pf growth 96h inconclusive and HCV inhibitor 3%.
